According to PubChem BioAssay AID1030 (National Center for Advancing Translational Sciences (NCATS), 2008):
The campaign covered roughly 220,000 compounds. About 16,000 (7.3%) were called active. Inconclusive results (about 25%) are left out. Calls follow the shape of the dose curve; as a rule, active = well fitted inhibition curve with a large enough effect (not every such curve was filed as active); inconclusive = small, poorly fitted or top-dose-only effect, or another doubt; inactive = no such curve, though single readings can be large or run the other way. The entries come from a sample that favours actives as a whole.

Target: Aldehyde dehydrogenase 1A1 (Homo sapiens) (UniProt P00352)
Sequence (P00352 whole entry, looked up): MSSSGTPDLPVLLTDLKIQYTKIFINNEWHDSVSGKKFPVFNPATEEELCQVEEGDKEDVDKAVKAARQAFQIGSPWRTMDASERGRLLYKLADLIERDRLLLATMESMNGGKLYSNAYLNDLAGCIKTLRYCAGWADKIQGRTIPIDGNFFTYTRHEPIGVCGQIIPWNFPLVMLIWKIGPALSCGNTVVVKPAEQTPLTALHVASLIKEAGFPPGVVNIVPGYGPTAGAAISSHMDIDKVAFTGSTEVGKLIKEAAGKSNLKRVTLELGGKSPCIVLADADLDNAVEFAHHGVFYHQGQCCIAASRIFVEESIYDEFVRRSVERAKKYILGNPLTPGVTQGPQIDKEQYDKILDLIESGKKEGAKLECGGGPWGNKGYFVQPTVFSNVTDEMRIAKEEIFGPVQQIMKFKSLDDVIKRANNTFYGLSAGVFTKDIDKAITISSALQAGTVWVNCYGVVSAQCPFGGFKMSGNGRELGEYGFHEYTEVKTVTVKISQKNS
Assay: qHTS Assay for Inhibitors of Aldehyde Dehydrogenase 1 (ALDH1A1);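 as to activity, negative = inhibition: plate controls were no enzyme wells and a reference inhibitor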
Settings: Purified ALDH1A1, NADH fluorescence, propionaldehyde substrate; series mostly up to 75.3 µM; activity, negative = inhibition: at the top concentration
Potency is read from the fitted curve at half-maximal effect.

activity, negative = inhibition, inactive:
O=c1c(-c2ccccc2)cnc2n1CCS2 4.15%, CN(CCc1ccccn1)C(=O)CCC1CCCN(Cc2ccccc2OC(F)F)C1 (configuration not stated) 11.8%, CC(C)NC(=O)CSc1nnc(COc2ccccc2Cl)o1 8.05%, Cc1ccc(-c2csc(NNC(=O)c3ccccc3)n2)cc1 -4.96%, CN(C)CCSc1nc(N)c2c3c(sc2n1)COC(C)(C)C3 0.0923%, COc1ccccc1N1CCN(c2ccc([N+](=O)[O-])nc2)CC1 -3.73%, O=C(C1=C[C@H](c2coc3ccccc3c2=O)C[C@H](OCc2ccc(CO)cc2)O1)N1CCOCC1 -3.13%, Cc1ccc(NC2=C(Cl)C(=O)OC2OC(=O)c2ccccc2C)cc1 (configuration not stated) -0.981%, CCC1(C)Cc2c(sc3nc(SC)[nH]c(=O)c23)CO1 (configuration not stated) 0.569%, COC(=O)CCCC1=CC2=CC(=O)C(C)(OC(=O)c3cccs3)C(=O)C2=CN1CC(C)C (configuration not stated) -2.57% [at 13.5 µM], Cc1c(C(=O)O)nnn1-c1nonc1N 3.6%, CCCCCCCC/C=C\CCCCCCCC(=O)NCC(=O)O 4.06%, CCc1nnc(NC(=O)c2cccs2)s1 9%, CCOC(=O)c1c(C)[nH]c(C(=O)COc2ccc3c(c2)OCO3)c1C -4.6%, O=C(Nc1ccc(Cl)cc1)N1CCc2[nH]c3ccccc3c2C1 3.97%, CC(=O)N1CCN(S(=O)(=O)c2c(F)cc(F)c(Cl)c2F)CC1 8.19%, Cc1ccc(Cl)cc1NC(=O)C1CCN(S(C)(=O)=O)CC1 7.3%, CN(C(=O)CC(NC(=O)c1ccccc1)(c1ccccc1)c1ccccc1)c1ccccc1 4.49%, CCOC(=O)N1CCC(NC(=O)C(NS(=O)(=O)c2ccc3c(c2)CCN3C(=O)CC)C(C)C)CC1 (configuration not stated) -1.13%, CCN(CC)C(=O)CSc1nc2ccccc2o1 0.852%, N/C(=N\OC(=O)COc1ccc([N+](=O)[O-])cc1)c1ccc(Br)cc1 5.49%, CC(CC(=O)O)CC(=O)NNC(=O)c1cccc(Br)c1 (configuration not stated) 14.8%, CC(=O)c1c(C)[nH]c(C(=O)NCCCN2CCCC2)c1C 11.9%, CC1CCC(C(C)C)C(=O)/C1=C\c1ccc(NC(=O)CCC(=O)O)cc1 (configuration not stated) 0.0468%, COCCC(=O)Nc1ccc2c(c1)CN(C(=O)CCOC)CC2 -1.97%

Potency, active:
CC(C)(C)c1ccc(C(=O)CSc2ncn[nH]2)cc1 20 µM, O=C(Nc1ccccc1Cl)/C(Cl)=C(\Cl)S(=O)c1ccccc1 (configuration not stated) 10 µM, CCS(=O)(=O)c1ccc2oc(SCC(=O)N3c4ccccc4CC3C)nc2c1 (configuration not stated) 28.2 µM, CCOc1ccc(S(=O)(=O)NCCSc2ccccc2)cc1 6.31 µM, Clc1cccc(N=C2NN=C(c3ccc4c(c3)OCCO4)CS2)c1 28.2 µM, CCOC(=O)c1ccc(N2C(=O)CC(N3CC(C)OC(C)C3)C2=O)cc1 (configuration not stated) 7.94 µM, CCC(=O)NC(=S)Nc1ccc(NC(=O)c2ccco2)c(Cl)c1 3.55 µM
